Assay results: the supplement of paper PMC3656093
± gives the standard deviation of the averaged measurements. Whole data set: some 1,900 compounds, median “CD40L-induced NF-kB luciferase activity, plate-corrected, relative to DMSO (0) and IKK inhibitor VII (-100) controls” near 0.032, cut for the lowest 2% near -26. This excerpt belongs to a sample that is enriched for the lowest values.

Each molecule was assayed on BL2-NFkB-Luc (assay: CD40L-induced NF-kB luciferase activity, plate-corrected, relative to DMSO (0) and IKK inhibitor VII (-100) controls (% normalized activity); higher = more NF-kB reporter activity (less inhibition)). Details: 9.4 µM; stimulus: tCD40L 64 ng/ml; 4.5 h.
Protocol: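 BL2 B cells with a stable NF-kB response-element luciferase reporter (BL2-NFkB-Luc), 384-well. Cells were pre-incubated with compound at 9.4 uM for 1 h at 37 C, then stimulated with 64 ng/ml trimerized CD40L for 4.5 h; luciferase was read with Steady-Glo. Signal was normalised per plate in Genedata (median DMSO neutral control = 0, median IKK inhibitor VII at 50 uM = -100) with Assay Median plate-pattern correction; duplicate plates.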

| Structure (SMILES) | CD40L-induced NF-kB luciferase activity |
| --- | --- |
| COC(=O)CSc1nc2ccc(N)cc2s1 | 0.507 ± 4.2 |
| COc1ccc(C(=O)NCc2cccnc2)cc1 | -2.51 ± 0.59 |
| Cc1ccccc1NC(=O)c1c(C)cc(=O)oc1C | -17.1 ± 22 |
| O=C1OC(Nc2ccc3c(c2)OCO3)c2ccccc21 (configuration not stated) | -15.2 ± 0.48 |
| C[C@]12CCC(=O)C=C1CC[C@@H]1[C@@H]2[C@@H](O)C[C@@]2(C)[C@H]1CC[C@]2(O)C(=O)COC(=O)CCC(=O)O | -23.2 ± 7.1 |
| O=C(NCCc1c[nH]c2ccccc12)OCCSS(=O)(=O)O | 0.55 ± 1.4 |
| CC(C)Oc1ccc(C2CC(=O)N(c3ccc(C(=O)O)cc3)C2=O)cc1 (configuration not stated) | -3.94 ± 6.9 |
| CC(=O)[C@H]1CC[C@H]2[C@@H]3CCC4=CC(=O)CC[C@]4(C)[C@H]3[C@H](O)C[C@]12C | -10.6 ± 14 |
| Cc1ccccc1C(=O)Oc1ccc(Sc2ccc(O)cc2)cc1 | 2.2 ± 3.6 |
| CC(C)CC(=O)OC1C(N2CCOCC2)c2c(ccc(/C=C/C(=O)N3CCOCC3)c2O)OC1(C)C (configuration not stated) | -1.24 ± 1.2 |
| C[C@@H]1C[C@H]2[C@@H]3CCC4=CC(=O)C=C[C@]4(C)[C@@]3(F)[C@@H](O)C[C@]2(C)[C@H]1C(=O)CO | -31.39 ± 0.23 |
| COc1ccc(C2=CC(=O)C=CC2=O)cc1 | -5.93 ± 5.3 |
| O=S(=O)(CCc1nc2ccccc2[nH]1)c1ccc(Cl)cc1 | -12.2 ± 1.3 |
| C/C=C/c1ccc(OCCCCN2CC(C)CC(C)C2)c(OC)c1 (configuration not stated) | 1.73 ± 0.88 |
| CC(=O)O[C@H]1CSC[C@H]1NC(=O)c1ccccc1 | 2.65 ± 7.7 |
| C[C@]12CC[C@H]3[C@@H](CCC4=CC(=O)CC[C@@]43C)[C@@H]1CC[C@@H]2C(=O)CO | -4.85 ± 1.2 |
| CCCCC[C@H](O)/C=C/[C@@H]1[C@@H](C/C=C\CCCC(=O)O)[C@@H](O)C[C@H]1O | -2.36 ± 2.1 |
| Nc1ccn([C@@H]2O[C@H](CO)[C@@H](O)[C@@H]2O)c(=O)n1 | -30.5 ± 2.4 |
| Cn1nc(-c2ccc(Cl)cc2)nc2c(=O)n(C)c(=O)nc1-2 | -95.22 ± 0.55 |
| O=C(Nc1ccc(Oc2c(F)c(F)c(F)c(F)c2F)cc1)OC1CCN2Cc3ccccc3N=C12 (configuration not stated) | -15.2 ± 2.6 |
| C=C1C2(C(=O)Nc3ccc(SC(F)F)cc3)CCC(C2)C1(C)C (configuration not stated) | 1.47 ± 2.7 |
| CC1(C)c2ccccc2N2CC(=O)N(CC(N)=O)C21C (configuration not stated) | 1.75 ± 1.9 |
| C[C@@H]1C[C@H]2[C@@H]3C[C@H](F)C4=CC(=O)C=C[C@]4(C)[C@@]3(F)[C@@H](O)C[C@]2(C)[C@@]1(O)C(=O)COC(=O)C(C)(C)C | -29.5 ± 1.7 |

| Structure (SMILES) | CD40L-induced NF-kB luciferase activity |
| --- | --- |
| Cc1cc(O)c(C(C)C)cc1C1(c2cc(C(C)C)c(O)cc2C)OC(=O)c2ccccc21 | -36.1 ± 2.9 |
| O=C(NN=Cc1ccc([N+](=O)[O-])o1)c1ccc(O)cc1 | -1.71 ± 0.97 |
| Cc1ccccc1-c1coc2cc(O)ccc2c1=O | 4.65 ± 2.2 |
| COc1cccc(NC(=O)C2CC(=O)OC23CCOC(C)(C)C3)c1 (configuration not stated) | 4.32 ± 4.7 |
| CC[C@]1(O)C[C@@H]2CN(CCc3c([nH]c4ccccc34)[C@@](C(=O)OC)(c3cc4c(cc3OC)N(C=O)[C@H]3[C@@](O)(C(=O)OC)[C@H](OC(C)=O)[C@]5(CC)C=CCN6CC[C@]43[C@@H]65)C2)C1 | -50.4 ± 4.8 |
| Cc1cccc(N2C(=O)C3C(c4ccccc4)OC4(C(=O)c5ccccc5C4=O)C3C2=O)c1 (configuration not stated) | -0.286 ± 0.72 |
| COCCn1c(/C=C/c2ccccc2)nc2ccccc21 | 38.4 ± 2.4 |
| O=C(CCCN1C(=O)/C(=C\c2cccs2)SC1=S)Nc1ccccn1 | -2.54 ± 1.1 |
| Nc1nnc(CSCc2ccc(Cl)cc2Cl)s1 | 11.4 ± 2.5 |
| O=C(Nc1ccc(N2CCOCC2)cc1)c1ccc(-c2ccccc2[N+](=O)[O-])o1 | 17.3 ± 0.45 |
| Cc1oc(C=NNC(=O)CC2(C)OCCO2)cc1Br | -0.742 ± 2.4 |
| CCC(=O)O[C@]1(C(=O)CCl)[C@@H](C)C[C@H]2[C@@H]3CCC4=CC(=O)C=C[C@]4(C)[C@@]3(F)[C@@H](O)C[C@@]21C | -21.44 ± 0.014 |
| N/C(=N\OC(=O)c1cccc(Br)c1)c1ccncc1 | 2.67 ± 0.79 |
| COc1ccc2oc(=O)c(-c3nc(C)cs3)cc2c1 | 82.6 ± 9.2 |
| CCOc1ccc2[nH]c3c(=O)n(CCc4ccc(OC)cc4)cnc3c2c1 | -2.8 ± 3.9 |
| CCN(CC)CCCNC(=O)C1c2ccccc2Oc2ccccc21 | -3.46 ± 0.27 |
| CCOCC(=O)Nc1ccccc1C(=O)N1CCOCC1 | -5 ± 1 |
| CCn1c(/C=C/c2ccccc2)nc2ccccc2c1=O | 4.25 ± 3.8 |
| COc1ccc2oc(C)c(C(N)=O)c2c1 | 5.21 ± 2.3 |
| Fc1ccc(-c2cc(-c3ccccc3)nc(-n3cccn3)n2)cc1 | -4.51 ± 1.4 |
| O=C(COc1ccc(F)cc1)OCCN1CCOCC1 | 0.903 ± 1.5 |
| CC(C)c1ccc(OCc2ccc(C(=O)O)o2)cc1 | -32.6 ± 4.2 |
| COc1cc(C2CC(=O)NC3=C2C(=O)CC(C)(C)C3)ccc1O (configuration not stated) | 7.59 ± 2.5 |

| Structure (SMILES) | CD40L-induced NF-kB luciferase activity |
| --- | --- |
| O=C(/C=C/c1ccc2c(c1)OCCCO2)c1ccc2ccccc2c1O | 44.2 ± 0.67 |
| C(=C\c1ccc2ccccc2n1)/c1ccccc1 | -56 ± 3.4 |
| CC1CNCCN1S(=O)(=O)c1cccc2cnccc12 (configuration not stated) | -26.1 ± 6.3 |
| COC(=O)c1ccc(COc2ccc3c(C)c(C)c(=O)oc3c2C)o1 | -0.554 ± 5 |
| COc1ccc(/C=C/C(=O)NC(=S)NN2CCCCC2c2cccnc2)cc1 (configuration not stated) | 1.59 ± 3.4 |
| CC12CCC(C(=O)N3CCc4ccccc43)(CC1=O)C2(C)C (configuration not stated) | -7.25 ± 2.2 |
| CCOc1ccccc1C(=O)NCCC(=O)O | -1.43 ± 3.9 |
| C=CCN1C(=O)c2oc3ccccc3c(=O)c2C1c1ccc(O)c(OC)c1 (configuration not stated) | -0.791 ± 0.32 |
| CC(C(=O)O)c1ccc(-c2ccccc2)c(F)c1 (configuration not stated) | 2.04 ± 0.53 |
| Cc1ccc(C(=O)COC(=O)c2cnccn2)cc1[N+](=O)[O-] | 0.896 ± 2.4 |
| COc1cc2nc(-c3ccccc3)nc(N3CCCC3)c2cc1OC | 14.1 ± 1.1 |
| O=C(c1cc2cc(Br)ccc2o1)N1CCCC1 | 38.77 ± 0.2 |
| Cc1ccc(C(=O)NC(=S)NCCCN2CCOCC2)cc1 | 8.31 ± 1.3 |
| Cn1c(=O)[nH]c2nnc(-c3ccc(Cl)c(Cl)c3)nc2c1=O | 25.5 ± 4.7 |
| COc1ccc(/C=C\C(=O)c2c(O)ccc3c(C)cc(=O)oc23)cc1OC | -14 ± 3.3 |
| OC(COCc1ccccc1)CN1CCN(Cc2ccc3c(c2)OCO3)CC1 (configuration not stated) | -0.97 ± 0.41 |
| Cc1oc2ccc(OC(=O)c3cccs3)cc2c1C(=O)OC(C)C | 6.48 ± 1 |
| COc1ccccc1N1C(=O)C2CC(C)=C(C)CC2C1=O (configuration not stated) | -4.81 ± 2.4 |
| CCCCCC(=O)O[C@]1(C(C)=O)CC[C@H]2[C@@H]3CCC4=CC(=O)CC[C@]4(C)[C@H]3CC[C@@]21C | -8.91 ± 0.8 |
| O=C1OC(c2ccccc2)=C/C1=C/c1cccs1 | 30.9 ± 2.3 |
| COc1cc2oc(-c3ccc(O)cc3)cc(=O)c2c(OC)c1O | 2.41 ± 4.4 |
